Results: PubChem BioAssay (Tox21)
Inconclusive results are not listed. The source made the active and inactive calls. Unless noted, the call rests on the fitted dose curve.

Columns and labels:
[1] = Nuclear factor erythroid 2-related factor 2/antioxidant responsive element (Nrf2/ARE) small molecule agonists: qHTS cell viability counter screen in human keratinocytes (AID 1919968; active means well fitted curve in the direction sought with a large enough effect in the repeat runs; an effect the other way counts as inactive or inconclusive; further: nearly all actives have a fitted effect of over 55% in size)
Method in brief: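 Stably transfected HaCaT (KeratinoSens), 1,500/well. Test agents in DMSO were applied for 23 h, 37 C/5% CO2. CellTiter-Fluor was incubated 1 h before the fluorescence read.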

[2] = Nuclear factor erythroid 2-related factor 2/antioxidant responsive element (Nrf2/ARE) small molecule agonists: luciferase reporter gene qHTS assay in human keratinocytes (AID 1919969); further: nearly all actives have a fitted effect of over 35% in size
[3] = target: Gonadotropin-releasing hormone receptor (Homo sapiens) (UniProt P30968); assay: Human gonadotropin-releasing hormone receptor (GnRHR) small molecule agonists, calcium flux assay in GnRHR-HEK293 cells (AID 1920063); further: nearly all actives have a fitted effect of over 35% in size
Method in brief: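 Stable human GnRHR HEK293 line. 18 h plating, then calcium dye for 1 h at 37 C. Agonist-mode compound addition from DMSO stocks; fluorescence monitored 3 min.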

[4] = target: KiSS-1 receptor (Homo sapiens) (UniProt Q969F8); assay: Human kisspeptin (KISS1R) small molecule agonists, calcium flux assay in KISS1R-HEK293 cells (AID 1920064; active means well fitted curve in the direction sought with a large enough effect in the repeat runs; an effect the other way counts as inactive or inconclusive)
Method in brief: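 After overnight (18 h) culture at 37 C/5% CO2, human KISS1R-HEK293 cells received calcium dye for 1 h, then test compound; emission at 540 nm (excitation 480 nm) was tracked for 3 min.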

[5] = G protein-coupled receptor (GPCR) small molecule agonists, calcium flux assay: HEK293 wild type cell line counter screen (AID 1920065)
Method in brief: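 Following 18 h incubation at 37 C/5% CO2, plates got calcium dye for 1 h; compounds, ATP or DMSO were then pinned in and fluorescence followed kinetically (480/540 nm).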

[6] = p53 small molecule agonists, cell-based qHTS assay with human liver microsomes (AID 1963577);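 further: p53 response element beta-lactamase reporter cells with liver microsomes plus NADPH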
Method in brief: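 HLM-supplemented p53RE-bla reporter assay: 16 h compound exposure at 37 C, microsomes and NADPH each 0.5 mg/mL final, read by fluorescence intensity.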

[7] = p53 small molecule agonists, cell-based qHTS assay with rat liver microsomes (AID 1963578)
Method in brief: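 Quantitative HTS of the Tox21 10K library: p53RE-bla cells, rat liver microsomes plus NADPH at 0.5 mg/mL final each, 16 h at 37 C, beta-lactamase fluorescence detection.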

[8] = p53 small molecule agonists, cell-based qHTS assay with human liver microsomes: qHTS cell viability counter screen (AID 1963579); further: nearly all actives have a fitted effect of over 45% in size
Method in brief: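 Viability of p53RE-bla cells is measured as CellTiter-Glo luminescence following a 16 h, 37 C incubation with compound, liver microsomes from human donors and NADPH.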

[9] = p53 small molecule agonists, cell-based qHTS assay with rat liver microsomes: qHTS cell viability counter screen (AID 1963580); further: nearly all actives have a fitted effect of over 45% in size
Method in brief: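 Luminescent ATP readout (CellTiter-Glo, 30 min at room temperature) reports viability of p53RE-bla HCT-116 cells after 16 h at 37 C with test compounds under metabolic activation by rat liver microsomes and NADPH at 0.5 mg/mL final each.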

[10] = p53 small molecule agonists, cell-based qHTS assay (AID 1963582; active means well fitted activation curve with a large enough effect in the signal ratio in the repeat runs, not every such curve was filed as active; the % refers to the signal ratio)
Method in brief: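 Measured: fluorescence from cleaved LiveBLAzer substrate. System: p53RE-bla cells, 16 h compound treatment at 37 C, 2 h substrate step at room temperature.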

[11] = target: Beta-2 adrenergic receptor (Homo sapiens) (UniProt P07550); assay: Adrenergic beta2 receptor (ADRB2) small molecule antagonists, cell-based qHTS assay (AID 1963592); further: series mostly up to about 92 µM; nearly all actives have a fitted effect of over 50% in size
Method in brief: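 Assay format: CHO-ADRB2 cells, 18-20hr seeding at 37C/5% CO2, then compound plus 1nM isoproterenol agonist mix for 0.5hr RT. Homogeneous time-resolved fluorescence cAMP detection after 1hr, expressed as 665/615 nm ratio.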

[12] = target: Beta-2 adrenergic receptor (Homo sapiens) (UniProt P07550); assay: Adrenergic beta2 receptor (ADRB2) small molecule agonists, cell-based qHTS assay (AID 1963593);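 further: CHO cells stably overexpressing human ADRB2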
Method in brief: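 CHO cells stably over-expressing ADRB2 were plated overnight at 37C, then dosed with compounds plus a stimulation mix containing 100uM IBMX and 25uM Ro-20-1724 for 0.5hr at room temperature. cAMP was measured by HTRF competition, 1hr.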

[13] = target: D(2) dopamine receptor (Homo sapiens) (UniProt P14416); assay: Dopamine D2 receptor (DRD2) small molecule agonists, cell-based qHTS assay (AID 1963594); further: nearly all actives have a fitted effect of over 35% in size
Method in brief: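 HEK293 cells stably expressing DRD2 were cultured 24 h at 37 C, then given Ro20-1724 (0.1 mM final) and compounds for 10 min at room temperature. NKH477 (200nM) was then added for 30 min. cAMP was read by HTRF.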

[14] = target: D(2) dopamine receptor (Homo sapiens) (UniProt P14416); assay: Dopamine D2 receptor (DRD2) small molecule antagonists, cell-based qHTS assay (AID 1963595; active means well fitted inhibition curve with a large enough effect in the signal ratio in the repeat runs, with a control signal flat; the % refers to the signal ratio)
Method in brief: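 DRD2-HEK293; 0.1 mM Ro20-1724; cpd 10 min RT; NKH477 200 nM + quinpirole 12 nM, 30 min RT; HTRF cAMP (cAMP-d2/anti-cAMP cryptate), 665/620 nm ratio after 1 h.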

[15] = target: 5-hydroxytryptamine receptor 2A (Homo sapiens) (UniProt P28223); assay: 5-hydroxytryptamine receptor 2A (HTR2A) small molecule antagonists, cell-based qHTS assay (AID 1963586); further: nearly all actives have a fitted effect of over 45% in size
Method in brief: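 CHO cells stably expressing human HTR2A were plated for 18 h at 37 C, then loaded with calcium dye for 1 h. Compounds were preincubated 5 min at room temperature before DOI (4 nM solution) was added. Kinetic fluorescence was read for 3 min.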

[16] = target: 5-hydroxytryptamine receptor 2A (Homo sapiens) (UniProt P28223); assay: 5-hydroxytryptamine receptor 2A (HTR2A) small molecule agonists, cell-based qHTS assay (AID 1963587); further: nearly all actives have a fitted effect of over 30% in size
Method in brief: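 HTR2A-CHO cells, plated 18 h at 37 C/5% CO2, dye-loaded 1 h at 37 C; compounds in DMSO added by pin tool (agonist mode). Intracellular calcium flux read as kinetic fluorescence on FDSS over 2 min at 1 s intervals.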

[17] = target: Muscarinic acetylcholine receptor M1 (Homo sapiens) (UniProt P11229); assay: Cholinergic receptor muscarinic 1 (CHRM1) small molecule agonists, cell-based qHTS assay (AID 1963589); further: nearly all actives have a fitted effect of over 35% in size
Method in brief: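 Kinetic fluorescence (1 s intervals) of calcium-sensitive dye in human M1 CHO cells after compound addition; cells pre-incubated 18 h at 37 C/5% CO2 and dye-loaded 1 h.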

[18] = cAMP Responsive Elements (CRE) small molecule agonists, cell-based qHTS assay (AID 1963590)
Method in brief: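 Test agents in DMSO were incubated 3 h at 37 C/5% CO2 with CRE-bla HEK 293T cells seeded 18 h earlier; LiveBLAzer B/G FRET substrate was added and read after 2 h at room temperature.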

[19] = cAMP Responsive Elements (CRE) small molecule antagonists, cell-based qHTS assay (AID 1963591; active means well fitted inhibition curve with a large enough effect in the signal ratio in the repeat runs, not every such curve was filed as active; the % refers to the signal ratio)
Method in brief: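 Reporter line CRE-bla HEK 293T in dialyzed-FBS DMEM; cells preincubated 18 h, treated 3 h with compound plus NKH477 (0.25 uM final); LiveBLAzer FRET, 2 h RT.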

[20] = target: Muscarinic acetylcholine receptor M1 (Homo sapiens) (UniProt P11229); assay: Cholinergic receptor muscarinic 1 (CHRM1) small molecule antagonists, cell-based qHTS assay (AID 1963588); further: nearly all actives have a fitted effect of over 40% in size
Method in brief: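 Compounds were tested at 15 concentrations in three independent runs. Dye-loaded CHRM1-CHO cells were exposed 5 min at room temperature before stimulation by acetylcholine added at 50nM. Intracellular calcium was read kinetically on FDSS for 3 min.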

Measured: Potency

Chain of Beta-2 adrenergic receptor (Homo sapiens) (P07550 whole entry, looked up): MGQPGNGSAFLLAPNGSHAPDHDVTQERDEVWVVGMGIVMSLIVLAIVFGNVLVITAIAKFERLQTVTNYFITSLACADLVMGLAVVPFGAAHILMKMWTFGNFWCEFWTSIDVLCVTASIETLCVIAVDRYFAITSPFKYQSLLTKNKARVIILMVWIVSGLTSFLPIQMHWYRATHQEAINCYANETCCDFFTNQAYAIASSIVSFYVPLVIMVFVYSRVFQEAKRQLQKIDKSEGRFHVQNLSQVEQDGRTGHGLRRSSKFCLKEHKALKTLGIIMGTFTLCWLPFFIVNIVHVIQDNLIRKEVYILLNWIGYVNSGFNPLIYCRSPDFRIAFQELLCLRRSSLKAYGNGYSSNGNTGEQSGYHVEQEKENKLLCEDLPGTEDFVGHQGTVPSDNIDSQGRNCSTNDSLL
Chain of 5-hydroxytryptamine receptor 2A (Homo sapiens) (P28223 whole entry, looked up): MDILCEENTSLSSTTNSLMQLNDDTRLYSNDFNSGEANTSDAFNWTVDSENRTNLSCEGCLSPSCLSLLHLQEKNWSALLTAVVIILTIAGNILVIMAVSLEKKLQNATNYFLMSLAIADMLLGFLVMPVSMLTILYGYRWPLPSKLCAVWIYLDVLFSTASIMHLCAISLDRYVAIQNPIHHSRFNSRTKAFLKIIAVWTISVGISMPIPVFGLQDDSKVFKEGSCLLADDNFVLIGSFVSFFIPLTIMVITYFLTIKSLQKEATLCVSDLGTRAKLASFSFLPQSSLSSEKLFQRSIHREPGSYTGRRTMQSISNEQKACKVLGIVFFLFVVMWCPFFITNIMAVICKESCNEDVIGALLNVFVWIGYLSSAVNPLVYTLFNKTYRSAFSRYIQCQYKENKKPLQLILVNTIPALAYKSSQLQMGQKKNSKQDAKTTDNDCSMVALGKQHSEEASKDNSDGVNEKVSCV
Chain of Muscarinic acetylcholine receptor M1 (Homo sapiens) (P11229 whole entry, looked up): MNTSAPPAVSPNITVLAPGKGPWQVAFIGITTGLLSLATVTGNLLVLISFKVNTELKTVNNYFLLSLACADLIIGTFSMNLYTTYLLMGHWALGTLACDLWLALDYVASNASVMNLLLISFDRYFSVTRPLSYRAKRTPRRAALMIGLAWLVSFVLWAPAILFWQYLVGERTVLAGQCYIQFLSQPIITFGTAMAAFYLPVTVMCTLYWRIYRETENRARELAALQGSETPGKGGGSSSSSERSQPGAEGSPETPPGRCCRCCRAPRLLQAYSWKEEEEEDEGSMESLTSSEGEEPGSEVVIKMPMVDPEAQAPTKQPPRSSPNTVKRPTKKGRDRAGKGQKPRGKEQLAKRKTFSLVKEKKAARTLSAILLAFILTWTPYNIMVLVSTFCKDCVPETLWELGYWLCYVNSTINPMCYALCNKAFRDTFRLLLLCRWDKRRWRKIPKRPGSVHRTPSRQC
Chain of D(2) dopamine receptor (Homo sapiens) (P14416 whole entry, looked up): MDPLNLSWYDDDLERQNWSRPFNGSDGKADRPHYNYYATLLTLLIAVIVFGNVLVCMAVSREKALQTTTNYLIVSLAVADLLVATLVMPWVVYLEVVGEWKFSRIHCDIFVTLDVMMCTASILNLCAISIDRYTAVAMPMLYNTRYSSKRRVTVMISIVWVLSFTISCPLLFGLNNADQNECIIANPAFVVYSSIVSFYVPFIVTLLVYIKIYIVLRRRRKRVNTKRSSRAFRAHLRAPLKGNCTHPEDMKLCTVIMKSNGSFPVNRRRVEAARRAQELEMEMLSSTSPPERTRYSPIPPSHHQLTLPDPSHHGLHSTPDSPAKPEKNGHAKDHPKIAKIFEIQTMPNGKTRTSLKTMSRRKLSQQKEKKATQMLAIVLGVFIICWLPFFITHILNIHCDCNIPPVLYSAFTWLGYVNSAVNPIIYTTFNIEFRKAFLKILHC
Chain of KiSS-1 receptor (Homo sapiens) (Q969F8 whole entry, looked up): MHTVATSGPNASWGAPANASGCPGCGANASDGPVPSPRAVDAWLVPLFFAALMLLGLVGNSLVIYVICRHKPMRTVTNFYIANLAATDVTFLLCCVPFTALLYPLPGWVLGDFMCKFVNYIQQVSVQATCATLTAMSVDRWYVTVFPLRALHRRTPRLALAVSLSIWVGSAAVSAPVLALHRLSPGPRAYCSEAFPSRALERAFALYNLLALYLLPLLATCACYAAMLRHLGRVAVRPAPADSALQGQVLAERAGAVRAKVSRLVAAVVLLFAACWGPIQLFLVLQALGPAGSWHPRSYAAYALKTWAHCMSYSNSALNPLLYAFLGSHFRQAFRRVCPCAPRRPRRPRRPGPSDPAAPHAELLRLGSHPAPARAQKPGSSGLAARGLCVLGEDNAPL
Chain of Gonadotropin-releasing hormone receptor (Homo sapiens) (P30968 whole entry, looked up): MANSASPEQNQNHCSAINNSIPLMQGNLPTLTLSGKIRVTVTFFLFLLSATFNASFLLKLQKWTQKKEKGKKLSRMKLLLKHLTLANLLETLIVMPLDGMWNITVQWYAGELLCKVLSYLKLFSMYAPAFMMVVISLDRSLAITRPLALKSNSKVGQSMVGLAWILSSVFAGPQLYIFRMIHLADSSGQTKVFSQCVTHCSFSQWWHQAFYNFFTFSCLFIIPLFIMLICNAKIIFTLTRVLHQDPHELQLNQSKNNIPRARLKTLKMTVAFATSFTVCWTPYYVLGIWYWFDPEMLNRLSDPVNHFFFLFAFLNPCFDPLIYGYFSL

COc1cc(C(=O)NS(=O)(=O)c2ccccc2C)ccc1Cc1cn(C)c2ccc(NC(=O)OC3CCCC3)cc12
inactive: [1] | [2] | [3] | [4] | [5] | [6] | [7] | [8] | [9] | [10] | [11] | [12] | [13] | [14]

N#Cc1ccc(CC(=O)c2cccc(C(F)(F)F)c2)cc1
inactive: [1] | [2] | [3] | [4] | [5] | [6] | [7] | [8] | [9] | [10] | [15] | [16] | [17] | [18] | [19] | [11] | [13] | [14]

O=C1N(c2ccccc2)c2ccccc2C1(Cc1ccncc1)Cc1ccncc1
inactive: [1] | [2] | [3] | [4] | [5] | [6] | [7] | [8] | [9] | [10] | [16] | [17] | [18] | [19] | [11] | [13] | [14]

C#CCN[C@@H]1CCc2ccccc21
inactive: [1] | [2] | [3] | [4] | [5] | [6] | [7] | [8] | [9] | [10] | [16] | [20] | [17] | [19] | [11] | [14]

CC(=O)NCCCCCC(=O)O
inactive: [1] | [2] | [3] | [4] | [5] | [6] | [7] | [8] | [9] | [10] | [15] | [16] | [20] | [17] | [19] | [12] | [13] | [14]

CNC(=O)CN(CCN(CCN(CC(=O)[O-])CC(=O)NC)CC(=O)[O-])CC(=O)[O-].O.[Gd+3]
inactive: [1] | [2] | [3] | [4] | [5] | [6] | [7] | [8] | [9] | [10] | [17] | [18] | [19] | [11] | [14]

CC[N+](CC)(CC)CCOc1cccc(OCC[N+](CC)(CC)CC)c1OCC[N+](CC)(CC)CC
inactive: [1] | [2] | [3] | [4] | [5] | [6] | [7] | [8] | [9] | [10] | [18] | [19] | [11] | [12] | [13] | [14]

CN(C)CC/C=C1/c2ccccc2COc2ccc(CC(=O)O)cc21
inactive: [1] | [2] | [3] | [4] | [5] | [6] | [7] | [8] | [9] | [10] | [16] | [17] | [18] | [19] | [11] | [13] | [14]
